# Assay results taken from the antibiotic and cytotoxicity screens of Wong et al. (2023).
# The whole screen tested about 39,000 compounds, of which about 3,300 (8.5%) were called active. The entries come from a sample that favours actives as a whole.
# Tested on: HepG2
# Assay: cytotoxicity call (relative viability < 0.9)
# Details: 10 µM
row,SMILES,cytotoxicity call
1,Cc1ccc(S(=O)(=O)N[C@@H]2CC[C@H](CCNC(=O)CN3CCOCC3)O[C@H]2CO)cc1,inactive
2,NNS(=O)(=O)c1ccc(Cl)cc1,inactive
3,C[C@@H]1CN([C@H](C)CO)C(=O)c2cc(NC(=O)Nc3cccc4ccccc34)ccc2O[C@@H]1CN(C)Cc1ccc(Cl)c(Cl)c1,inactive
4,C[C@@H]1CN([C@H](C)CO)C(=O)c2cc(NC(=O)Nc3cccc4ccccc34)ccc2O[C@H]1CN(C)C(=O)Nc1ccc2c(c1)OCO2,inactive
5,C[C@H](CO)N1C[C@H](C)[C@@H](CN(C)Cc2ccc3c(c2)OCO3)Oc2ccc(NS(=O)(=O)c3ccccc3)cc2CC1=O,inactive
6,C[C@H]1CN([C@@H](C)CO)C(=O)c2cccc(NC(=O)Nc3cccc4ccccc34)c2O[C@H]1CN(C)Cc1ccc(-c2ccccc2)cc1,inactive
7,C[C@@H]1CN([C@H](C)CO)C(=O)c2cc(NC(=O)Nc3ccc(F)cc3)ccc2O[C@@H]1CN(C)CC1CCCCC1,inactive
8,O=C(NC1(C(F)(F)F)Oc2cc(Cl)c(Cl)cc2O1)C1=C(N2CCOCC2)/C(=C/c2ccccc2)CC1,active
9,C[C@@H]1CN([C@H](C)CO)C(=O)Cc2cc(NC(=O)Nc3ccc4c(c3)OCO4)ccc2O[C@H]1CN(C)S(=O)(=O)c1cn(C)cn1,inactive
10,COc1ccc(CN(C)C[C@H]2OCCCC[C@@H](C)Oc3ccc(NS(=O)(=O)c4ccc(OC)cc4)cc3C(=O)N([C@H](C)CO)C[C@@H]2C)cc1,inactive
11,C[C@@H]1CN([C@H](C)CO)C(=O)c2cc(NC(=O)Nc3ccc(C(F)(F)F)cc3)ccc2O[C@@H](C)CCCCO[C@H]1CN(C)Cc1ccc2c(c1)OCO2,active
12,C[C@H]1CN([C@@H](C)CO)C(=O)Cc2cc(NC(=O)Nc3ccc(C(F)(F)F)cc3)ccc2O[C@@H]1CN(C)S(=O)(=O)c1ccc(Cl)cc1,active
13,CN(C)CCCNC(=O)C[C@@H]1CC[C@@H]2[C@H](COc3ccc(NC(=O)c4ccccc4F)cc3C(=O)N2C)O1,inactive
14,CC(C)NC(=O)Nc1ccc2c(c1)CC(=O)N([C@H](C)CO)C[C@H](C)[C@@H](CN(C)Cc1ccc(Oc3ccccc3)cc1)O2,inactive
15,C[C@H]1CN([C@@H](C)CO)C(=O)c2cc(NC(=O)CCCN(C)C)ccc2O[C@@H]1CN(C)Cc1ccccc1,inactive
16,CCN(CC)CCNc1ccc(CO)c2sc3ccccc3c(=O)c12,active
17,CC(C)=CCCC(C)=CCC1=C(C)C(=O)c2ccccc2C1=O,inactive
18,C[C@@H]1CCCCO[C@@H](CN(C)CC2CCCCC2)[C@@H](C)CN([C@H](C)CO)C(=O)c2cc(NS(=O)(=O)c3ccc(Cl)cc3)ccc2O1,inactive
19,CC(CN)(Cc1ccccc1Cl)C(=O)O (configuration not stated),inactive
20,COCOc1ccc2cc(Br)ccc2c1-c1c(OCOC)ccc2cc(Br)ccc12,active
21,COc1cccc(C#Cc2cnc3c(c2)C(=O)N([C@H](C)CO)C[C@H](C)[C@@H](CN(C)C(=O)C2CCC2)O3)c1,inactive
22,Cc1noc(C)c1NC(=O)N(C)C[C@@H]1Oc2cc(C#CCN(C)C)ccc2S(=O)(=O)N([C@@H](C)CO)C[C@@H]1C,inactive
23,CC(C)(C)OC(=O)C[C@@H]1CC=CC[C@H](CC(=O)NCCO)C(=O)NCCOC1=O,inactive
24,C[C@H](CO)N1C[C@H](C)[C@@H](CN(C)S(C)(=O)=O)Oc2c(NC(=O)CCCCCC(=O)Nc3ccccc3N)cccc2C1=O,inactive
25,NS(=O)(=O)c1ccc(NC(=O)[C@H]2CCCNC2=O)cc1,inactive
26,CCOC(=O)/C=C(C)/C=C/C=C(C)/C=C/c1c(C)cc(OC)c(C)c1C,inactive
27,C[C@@H]1CN([C@@H](C)CO)C(=O)c2cccc(NS(=O)(=O)c3cccs3)c2O[C@@H]1CN(C)CC1CC1,inactive
